Screening results (PubChem BioAssay)
The list is not random: actives were taken first. Their share in the collection is about 3.4%.
EWS-Fli block: EWS/Fli transcriptional activity inhibition; inhibition, % at 12.6 µM; 0.67% of 350,000 active; A673 NR0B1-luciferase reporter, viability-normalised; AID 651661;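 active = mean inhibition of at least 50% after viability correction, with every replicate also passing that limit; inconclusive = mean reaches 50% but only one of two replicates passes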;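 also: firefly luciferase signal divided by Alamar Blue viability fluorescence both relative to DMSO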
PGC1a acetyl inh: modulators of PGC1a acetylation; U2OS PGC1a acetylation, AlphaScreen anti-acetyl-lysine; with virally co-expressed GCN5 acetyltransferase; inhibition, % at 15.6 µM; 0.17% of 350,000 active;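 active = every replicate shows inhibition of at least 40%; inconclusive = mean inhibition at least 40% but some replicate below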
SIRT5 block: sirtuin-5 (human) deacylase inhibition; 1.1% of 330,000 active; Purified SirT5, succinyl-peptide AMC, trypsin-coupled fluorescence; Q9NXA8; inhibition, % at 15 µM; in the data active = inhibition above about 15%; inconclusive = no clear call, values can overlap the other calls
Target sequence (Q9NXA8 whole entry, looked up): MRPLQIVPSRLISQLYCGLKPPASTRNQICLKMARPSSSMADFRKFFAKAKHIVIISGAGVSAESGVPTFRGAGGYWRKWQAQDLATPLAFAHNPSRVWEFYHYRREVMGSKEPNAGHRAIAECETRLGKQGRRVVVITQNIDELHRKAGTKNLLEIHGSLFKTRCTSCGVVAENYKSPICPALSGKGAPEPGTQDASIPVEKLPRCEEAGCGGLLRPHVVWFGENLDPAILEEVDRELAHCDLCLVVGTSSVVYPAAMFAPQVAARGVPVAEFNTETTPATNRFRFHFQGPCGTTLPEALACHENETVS
rRNA inh HTS: selective bacterial rRNA inhibition in E. coli; E. coli WT GFP vs humanized-ribosome RFP mutants, fluorescence, 24 h; stronger effect = lower value; DMSO median 0, no signal -100; GFP signal change (wild-type ribosome), % (test concentration not listed); 1.6% of 350,000 active;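 active = significant combined selectivity score with lowered wild-type GFP, culture density cut under 30%, mutant RFP and density less affected; inactive = any of these conditions unmet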
LGR2 inh: inhibitors of bursicon-induced Drosophila LGR2 receptor cAMP signaling; inhibition, % at 9.99 µM; HEK293 LGR2, CRE-luciferase, bursicon-stimulated, 4 h; 0.35% of 380,000 active;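 active = drop in luminescence signal, shown as inhibition above about 50% in the replicate tests, limit read from the data, passing the limit was not always enough; inconclusive = probably only some replicates passing the limit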;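 also: agonist challenge used bursicon conditioned medium at about half maximal strength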
PAX8 inh HTS: lowers PAX8-driven luciferase in RMG-I cells; inhibition, % at 12.6 µM; 1.2% of 360,000 active; RMG-I TPO-luciferase reporter, SteadyGlo, 24 h; AID 652154;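 active = mean replicate inhibition at least 60% with every replicate also reaching 60%; inconclusive = only one of the two criteria is met; inactive = mean below 60% and not all replicates reaching 60%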;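 also: luciferase light reporting Pax8 driven TPO promoter activity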
Each line names hits and unclear results; the compound was inactive in the other large screens.

CC(=O)N(C)C[C@H]1Oc2ccc(NC(=O)NC(C)C)cc2CC(=O)N(C)C[C@@H]1C	none (no result: EWS-Fli block, PGC1a acetyl inh, SIRT5 block, LGR2 inh, PAX8 inh HTS)
CC=Cc1ccc2n(c1=O)C[C@H]1[C@H](CO)[C@@H](C(=O)N3CCc4ccccc4C3)[C@@H]2N1Cc1ccncc1 (mixture of isomers)	none
CCCCCCCCCCOC(=O)Cn1c(COc2ccc(Cl)cc2)[n+](C)c2ccccc21	none (no result: PGC1a acetyl inh)
COc1ccccc1-c1ccc2c(c1)[C@H]1[C@H](CCN1S(=O)(=O)c1ccccc1F)[C@H](CO)N2	PAX8 inh HTS 81.1
C=C[C@]1(C)C=C2C(=O)C[C@H]3C(C)(C)CCC[C@]3(C(=O)O)[C@@]2(O)CC1	none (no result: SIRT5 block)
Cc1ccc(C2C(C(=O)c3cccs3)=C(O)C(=O)N2c2cccc(C)n2)cc1 (stereo not drawn)	rRNA inh HTS -15 (no result: PGC1a acetyl inh)
COc1ccc([C@H]2CN(CCc3ccccc3)C(=O)[C@@H]2CC(=O)Nc2ccccc2)cc1	SIRT5 block 18
COc1cccc(/C=N/NC(=S)Nc2cccc(C(=O)O)c2)c1	none (no result: PGC1a acetyl inh)
O=C(CCC(=O)OCc1ccc(Br)cc1)Nc1ccccc1	SIRT5 block 35 (no result: PGC1a acetyl inh)
O=C(NC1CCCCC1)N[C@H]1CC[C@H](CC(=O)N2CCOCC2)O[C@H]1CO	none
COc1ccc(CCC(=O)NNC(=S)NCc2ccc(F)cc2)cc1	rRNA inh HTS -29
Cc1cc(C)n(CC(=O)NNC(=O)COc2ccc(Cl)cc2Cl)n1	SIRT5 block 15.3
O=C(NCc1cccnc1)c1ccc(Cn2c(=S)[nH]c3ccc(Br)cc3c2=O)cc1	SIRT5 block 16
Cc1nn(-c2ccccc2)c2c1C1(C(=O)N3c4c(cccc41)C(C)CC3(C)C)C(C#N)=C(N)O2 (stereo not drawn)	rRNA inh HTS -46 (no result: PAX8 inh HTS)
CC(C)NC(=O)N[C@H]1C=C[C@H](CC(=O)N2CCCCC2)O[C@@H]1CO	none
COC(=O)[C@@]1(Sc2ccc(C)cc2)CC(=O)N(c2ccccc2)[C@@H]1c1ccccc1	PAX8 inh HTS 64.6 (no result: PGC1a acetyl inh)
CCOc1cccc2sc(N(CCCN(C)C)C(=O)c3ccc(S(=O)(=O)N4CCc5ccccc5C4)cc3)nc12	none (no result: EWS-Fli block)
CCC(=O)Nc1ccc(C=C(C(C)=O)C(C)=O)cc1	none
Cc1noc(/C=C/c2ccco2)c1S(=O)(=O)N1CCC(C(=O)N(C)Cc2ccccc2)CC1	none (no result: EWS-Fli block, PAX8 inh HTS)
COC(=O)c1ccc(NCc2cc(O)ccc2O)cc1O	EWS-Fli block 57 (no result: PGC1a acetyl inh)
Cc1cccc(-c2ccc([C@H]3[C@@H](CO)N4C(=O)CN(S(=O)(=O)c5cccc(F)c5)C[C@@H]34)cc2)c1	SIRT5 block 17
O=C(NCC[C@@H]1CC[C@H](NC(=O)c2ccc3c(c2)OCO3)[C@H](CO)O1)Nc1cc(F)ccc1F	none
O=[N+]([O-])c1ccc(-c2nc(Nc3ccc(O)cc3)c3ccccc3n2)cc1	none (no result: PGC1a acetyl inh)
C[C@@H]1CN([C@@H](C)CO)C(=O)c2cccc(NC(=O)c3cnccn3)c2O[C@H]1CN(C)C(=O)Nc1ccc(F)cc1	none
CCCC(=O)Nc1ccc2c(c1)OC[C@H](C)N(Cc1ccccc1F)C[C@H](C)[C@@H](OC)CN(C)C2=O	none
CN(C)/C=C/C(=O)c1ccc(Cl)c([N+](=O)[O-])c1	SIRT5 block 17
Cc1ccc(N(NC(=O)C(O)(c2ccccc2)c2ccccc2)C(=O)CCl)cc1	PAX8 inh HTS 107 (no result: EWS-Fli block, PGC1a acetyl inh, SIRT5 block, rRNA inh HTS)
CCOc1ccc(C(=O)/C=C/c2cc(OC)c(OC)c(OC)c2)cc1	rRNA inh HTS -20
CC1(C(=O)Nc2ccc3c(c2)OCO3)Cc2c(-c3ccc4c(c3)OCO4)ccnc2O1 (stereo not drawn)	none (no result: PAX8 inh HTS)
C[C@H](CO)N1C[C@H](C)[C@@H](CN(C)Cc2ccc(Cl)c(Cl)c2)Oc2c(NC(=O)c3nc4ccccc4s3)cccc2C1=O	none (no result: PAX8 inh HTS)
